From PubChem BioAssay (NCATS) come the findings set out here.

Structures are written as SMILES. Inconclusive results are not listed. Activity calls are given as the source filed them. Unless noted, calls come from the whole dose curve; as a rule, active = well fitted curve in the direction sought with a large enough effect; inconclusive = small, poorly fitted or top-dose-only effect, or another doubt; inactive = no such curve, though single readings can be large; an effect the other way counts as inactive or inconclusive.

The target in assay [1] is Ferritin light chain (Equus caballus) (UniProt P02791). The assay is described as follows: qHTS Validation Assay for Identification of Novel General Anesthetics (AID 2323). A digest of the protocol:
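Apoferritin from horse spleen (10 uM) was mixed with 1-aminoanthracene at 50% saturation in PBS, then compounds were added. After 10 min at room temperature, fluorescence was read (ex 380 nm, em 535 nm) and normalized to free-probe and complex controls.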
(In general: Quantitative high-throughput screening tests each substance at several concentrations.)

The target of assay [2] is ATP-dependent DNA helicase Q1 (Homo sapiens) (UniProt P46063). The assay is described as follows: qHTS Validation Assay for Inhibitors of RecQ-Like Dna Helicase 1 (RECQ1) (AID 2353). A digest of the protocol:
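RECQ1T1 50 nM; forked duplex (20 bp + 30-nt ss tails) 200 nM, ATP 2 mM final; pH 8.0, 2 mM MgCl2, 2.5 ug/ml poly(dI-dC); 15 min compound preincubation; discontinuous kinetic read over 2 h at RT.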

Assay [3] addresses RecQ-like DNA helicase BLM (Homo sapiens) (UniProt P54132). The assay is described as follows: qHTS Validation Assay for Inhibitors of Bloom's syndrome helicase (BLM) (AID 2364). The procedure, abridged: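 BLM 50 nM in 25 mM Tris-HCl pH 8.0, 5 mM NaCl, 2 mM MgCl2, 1 mM DTT, 0.01% Tween-20, 2.5 ug/ml poly(dI-dC); 15 min cpd preinc, RT. Start: 200 nM forked DNA + 2 mM ATP (final). TAMRA read, 2 reads 2 h apart.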

Assay [4] can be described thus: Cytometric Cell-Based qHTS for Inhibitors of the mTORC1 Signaling Pathway in MEF (Tsc2-/-, p53-/-) Cells (AID 2660).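 Note: Tsc2 and p53 null MEFs carrying empty vector with compound for 24 h; percent of cells above a phospho-rpS6 to PI ratio cutoff in each well.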 A digest of the protocol:
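Immunofluorescence qHTS of rpS6 Ser235/236 phosphorylation: MEFs (Tsc2-/-, p53-/-) treated 24 h, 37 C, in DMEM + 10% FBS. Alexa-488 signal normalized to PI count, referenced to rapamycin (7.5 nM) and DMSO; PI cell number recorded for viability.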

A short description of assay [5]: High Content Imaging Cell-Based qHTS for Inhibitors of the mTORC1 Signaling Pathway in MEF (Tsc2-/-, p53-/-) Cells (AID 2666).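 Note: percent of cells scored positive for phospho-rpS6 Ser235/236 immunostaining by imaging.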 To be noted: at 38.3 µM (top of the series). The procedure, abridged:
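Inhibition of rpS6 phosphorylation is measured by immunofluorescence imaging in empty-vector Tsc2-/-, p53-/- mouse embryonic fibroblasts after 24 hrs compound exposure at 37 degree Celsius. Results are reported as % positive cells per well.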

The nature of assay [6]: High Content Imaging Cell-Based qHTS for Inhibitors of the mTORC1 Signaling Pathway in MEF Cells (AID 2667).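 Note: Tsc2-/- p53-/- MEFs stably re-expressing wild-type Tsc2 exposed 24 h.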 A digest of the protocol: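 Fixed-cell imaging of phospho-S6 (Ser235/236, Alexa-488) after 24 hrs of compound treatment at 37 degree Celsius. Signal was normalized to Hoechst, and thresholds from the highest and lowest wells split cells into % active versus % non-active.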

Assay [7] is described as follows: Cytometry Cell-Based qHTS for Inhibitors of the mTORC1 Signaling Pathway in MEF cells (AID 2668).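 Note: Tsc2-/- p53-/- mouse embryonic fibroblasts stably re-expressing wild-type Tsc2; percent cells positive for phospho-rpS6 Ser235/236 relative to propidium iodide stain.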 A digest of the protocol:
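Pathway inhibition in WT Tsc2-rescued Tsc2-/-, p53-/- MEFs is measured as the Alexa-488 phospho-rpS6 to propidium iodide intensity ratio after 24 hrs of compound at 37 degree Celsius. PI-stained cell number gives viability.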

A short description of assay [8]: Validation screen for small molecules that induce DNA re-replication in MCF 10A normal breast cells (AID 463097). Note: nearly all actives have a fitted effect of over 60% in size. A digest of the protocol: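 DNA re-replication was detected as a rise in nuclei with elevated Hoechst fluorescence after a 48 hr compound exposure of MCF 10A cells at 37 C.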
The target in assay [9] is Ubiquitin carboxyl-terminal hydrolase 2 (Homo sapiens) (UniProt O75604). The assay is described as follows: qHTS Validation Assay for Inhibitors of Ubiquitin-specific Protease USP2a Using CHOP2 as the Reporter (AID 463106). The procedure, abridged: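 Inhibition is expressed relative to NEM as the full-inhibition control, with concentration-response curves classed by fit quality, magnitude and activity. Enzyme (USP2 core, 10nM) meets 25nM Ub-CHOP2 after compound preincubation; readings are taken at 60min.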

For assay [10], the target named is DNA polymerase III PolC-type (Bacillus subtilis (strain 168)) (UniProt P13267). The assay is described as follows: qHTS Validation Assay for the Inhibitors of DNA Replication in Gram-Positive Bacteria (AID 485295).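 Note: reconstituted holoenzyme with PolC plus beta clamp SSB and primase; PicoGreen fluorescence of double-stranded DNA made on primed circular M13 template.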 A digest of the protocol: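 Primed replication of single-stranded M13Gori by a four-protein B. subtilis holoenzyme is measured at room temperature. Double-stranded product is quantified by PicoGreen fluorescence after an EDTA stop; inhibition is scaled between DMSO and EDTA controls.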

For assay [11], the target named is Tumor susceptibility gene 101 protein (Homo sapiens) (UniProt Q99816). The assay is described as follows: qHTS Validation Assay for Iinhibitors of HIV-1 Budding by Blocking the Interaction of PTAP/TSG101 (AID 485342; calls by dose curve). The procedure, abridged: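 Fluorescence anisotropy measured PTAP-Tsg101 interaction. Final concentrations were 10 uM protein domain and 50 nM labeled peptide, equilibrated 20 min at room temperature.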

Assay [12] can be described thus: qHTS Validation Assay to Find Inhibitors of Chronic Active B-Cell Receptor Signaling (AID 485345; active = well fitted curve in the direction sought with a large enough effect in the main read-out, with a control signal flat, not every such curve was filed as active). The procedure, abridged:
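TMD8 ABC-DLBCL cells with dox-inducible green luciferase–IκBα fusion and red native luciferase; compounds 46 uM–3 nM, 4 h at 37C with doxycycline in 0.5% FBS IMDM. Green/red ratio normalized to basal and 10 uM MG-132.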

Assay [13] addresses Beta-2 adrenergic receptor (Homo sapiens) (UniProt P07550). The assay is described as follows: qHTS validation assay of beta-arrestin-biased ligands of beta2-adrenergic receptor (AID 485366). The procedure, abridged: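 Agonism was measured as beta-arrestin recruitment to recombinant beta2-AR, releasing tTA to drive luciferase. Cells were exposed for 18 hr at 37 degrees C to a series up to 46 microM. %Activity from corrected luminescence gave concentration-response curves.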

Assay [14] has as its target ATP-dependent 6-phosphofructokinase (Trypanosoma brucei brucei) (UniProt O15648). The assay is described as follows: qHTS Validation Assay to Find Inhibitors of T. brucei phosphofructokinase (AID 485368). The following applies: outcome: dose series up to 57.5 µM. A digest of the protocol:
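ADP-Glo luminescence, two-step: residual ATP depleted, then ADP converted to ATP for luciferase. Enzyme 1.25 nM, F6P 0.5 mM, ATP 0.1 mM, pH 8.0 TEA buffer, 45 min RT. Curves fitted and classed by quality and efficacy.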

Assay [15] in a line: Quantitative high throughput screen for delayed death inhibitors of the malarial parasite plastid, 96 hour incubation (AID 488745). Note: nearly all actives have a fitted effect of over 70% in size. Note: potency is the fitted concentration of half-maximal effect. The procedure, abridged: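 Readout is firefly luciferase luminescence from an integrated reporter in P. falciparum; lower signal marks inhibited growth. Cultures at 2% hematocrit and 0.1% parasitemia were treated with compound across two generations (96 h, 37 C, 5% CO2).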

The nature of assay [16]: Quantitative high throughput screen for delayed death inhibitors of the malarial parasite plastid, 48 hour incubation (AID 488752). Note: nearly all actives have a fitted effect of over 65% in size. Note: potency is the fitted concentration of half-maximal effect. The procedure, abridged: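 First, compound was pinned into RPMI 1640 medium containing 0.5% Albumax. Next, reporter-parasite-infected erythrocytes were added to 2% hematocrit and 0.1% parasitemia. After 48 h at 37 C under 5% CO2, luciferase detection reagent was added and luminescence read.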

In assay [17] the target is Thioredoxin reductase 1, cytoplasmic (Rattus norvegicus) (UniProt O89049). The assay is described as follows: qHTS Assay for Substrates of Mammalian Selenoprotein Thioredoxin Reductase 1 (TrxR1) (AID 488772).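 Note: a drop in NADPH fluorescence below the no-compound background marks a TrxR1 substrate.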 The procedure, abridged: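 In this dual-purpose format, potential substrates are identified from the first fluorescence read after selenite addition, not from the 8-minute delta. Rat enzyme is preincubated with NADPH and then with compound at ~22 deg C.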

Assay [18] has the same target. The assay is described as follows: qHTS Assay for Inhibitors of Mammalian Selenoprotein Thioredoxin Reductase 1 (TrxR1) (AID 488773).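 Note: drop in NADPH fluorescence over an 8 min run after selenite addition; nearly all actives have a fitted effect of over 40% in size.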 The following applies: Potency: inhibition. The procedure, abridged:
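Inhibition is scored from the loss of NADPH fluorescence between first and last reads of an 8-min kinetic run. Selenite (400 uM) was the substrate, added after 15 min compound preincubation at room temperature.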

The target in assay [19] is Flap endonuclease 1 (Homo sapiens) (UniProt P39748). The assay is described as follows: qHTS Validation Assay for the Inhibitors of Human Flap endonuclease 1 (FEN1) (AID 488816). The procedure, abridged: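 Steps: add FEN1 (10 nM reagent) or buffer only; pin compounds; hold 15 min at room temperature; start with substrate, 50 nM final; read at 0 and 15 min; correct, normalize and fit a four-parameter Hill curve.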

Assay [20] is described as follows: qHTS Assay for Identification of Small Molecule Inducers of Hypoxia Response (AID 2120; active = well fitted curve in the direction sought with a large enough effect in the signal ratio, with a control signal flat, not every such curve was filed as active; the % refers to the signal ratio). The procedure, abridged:
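Cell-based qHTS for reporter induction: hypoxia response element controlled beta-lactamase in ME-180 cells. Compounds incubated 17 h at 37 degrees C; activity from blue/green (460/530 nm) ratio, inducers ranked by AC50.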

Beta-2 adrenergic receptor (Homo sapiens), sequence (P07550 whole entry, looked up): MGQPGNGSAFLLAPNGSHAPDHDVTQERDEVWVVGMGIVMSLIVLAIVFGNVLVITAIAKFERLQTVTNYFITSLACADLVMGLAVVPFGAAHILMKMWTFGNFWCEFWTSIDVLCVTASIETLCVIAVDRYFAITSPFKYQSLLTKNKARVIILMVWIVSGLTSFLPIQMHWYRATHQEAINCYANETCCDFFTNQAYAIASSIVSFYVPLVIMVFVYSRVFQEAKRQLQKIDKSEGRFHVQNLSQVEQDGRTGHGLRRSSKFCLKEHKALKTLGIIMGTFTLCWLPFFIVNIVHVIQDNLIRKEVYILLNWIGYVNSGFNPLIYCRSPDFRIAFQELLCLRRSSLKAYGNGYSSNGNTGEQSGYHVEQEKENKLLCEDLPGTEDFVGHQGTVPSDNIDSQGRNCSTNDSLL
Thioredoxin reductase 1, cytoplasmic (Rattus norvegicus), sequence (O89049 whole entry, looked up): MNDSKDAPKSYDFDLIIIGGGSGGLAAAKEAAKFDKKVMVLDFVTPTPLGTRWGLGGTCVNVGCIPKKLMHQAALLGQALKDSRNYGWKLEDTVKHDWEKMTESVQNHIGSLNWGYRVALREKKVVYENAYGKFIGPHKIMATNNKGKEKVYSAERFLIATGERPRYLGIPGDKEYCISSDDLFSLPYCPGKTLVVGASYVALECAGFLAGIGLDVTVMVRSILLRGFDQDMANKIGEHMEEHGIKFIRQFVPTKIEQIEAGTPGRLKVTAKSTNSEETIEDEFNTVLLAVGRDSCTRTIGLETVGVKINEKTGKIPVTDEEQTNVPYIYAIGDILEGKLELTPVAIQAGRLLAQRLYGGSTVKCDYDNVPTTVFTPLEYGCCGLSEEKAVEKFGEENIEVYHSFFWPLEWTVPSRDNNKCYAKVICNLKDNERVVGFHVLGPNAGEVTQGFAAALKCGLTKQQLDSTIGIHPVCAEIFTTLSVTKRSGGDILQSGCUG
ATP-dependent DNA helicase Q1 (Homo sapiens), sequence (P46063 whole entry, looked up): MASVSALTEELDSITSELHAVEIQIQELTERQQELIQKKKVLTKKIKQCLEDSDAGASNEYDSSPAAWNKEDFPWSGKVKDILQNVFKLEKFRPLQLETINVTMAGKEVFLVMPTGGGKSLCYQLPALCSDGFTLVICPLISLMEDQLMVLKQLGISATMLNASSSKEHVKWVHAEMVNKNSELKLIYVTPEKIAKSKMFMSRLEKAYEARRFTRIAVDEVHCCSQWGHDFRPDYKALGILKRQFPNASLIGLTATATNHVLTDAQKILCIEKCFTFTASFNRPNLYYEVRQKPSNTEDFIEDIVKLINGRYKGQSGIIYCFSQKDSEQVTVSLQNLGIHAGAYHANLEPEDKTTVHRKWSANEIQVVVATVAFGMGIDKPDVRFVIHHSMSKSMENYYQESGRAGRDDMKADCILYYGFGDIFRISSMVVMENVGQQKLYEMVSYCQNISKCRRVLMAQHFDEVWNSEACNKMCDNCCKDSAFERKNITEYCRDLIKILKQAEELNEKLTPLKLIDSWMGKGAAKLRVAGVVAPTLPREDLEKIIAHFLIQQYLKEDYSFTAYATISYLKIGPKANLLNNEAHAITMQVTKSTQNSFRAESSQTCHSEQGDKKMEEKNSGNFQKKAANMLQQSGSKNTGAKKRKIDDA
Ferritin light chain (Equus caballus), sequence (P02791 2-175 limits assumed): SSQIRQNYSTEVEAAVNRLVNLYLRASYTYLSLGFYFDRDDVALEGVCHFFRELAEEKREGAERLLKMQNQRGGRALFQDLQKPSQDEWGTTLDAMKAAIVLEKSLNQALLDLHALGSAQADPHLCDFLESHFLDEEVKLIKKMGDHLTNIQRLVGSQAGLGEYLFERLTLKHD
Ubiquitin carboxyl-terminal hydrolase 2 (Homo sapiens), sequence (O75604 whole entry, looked up): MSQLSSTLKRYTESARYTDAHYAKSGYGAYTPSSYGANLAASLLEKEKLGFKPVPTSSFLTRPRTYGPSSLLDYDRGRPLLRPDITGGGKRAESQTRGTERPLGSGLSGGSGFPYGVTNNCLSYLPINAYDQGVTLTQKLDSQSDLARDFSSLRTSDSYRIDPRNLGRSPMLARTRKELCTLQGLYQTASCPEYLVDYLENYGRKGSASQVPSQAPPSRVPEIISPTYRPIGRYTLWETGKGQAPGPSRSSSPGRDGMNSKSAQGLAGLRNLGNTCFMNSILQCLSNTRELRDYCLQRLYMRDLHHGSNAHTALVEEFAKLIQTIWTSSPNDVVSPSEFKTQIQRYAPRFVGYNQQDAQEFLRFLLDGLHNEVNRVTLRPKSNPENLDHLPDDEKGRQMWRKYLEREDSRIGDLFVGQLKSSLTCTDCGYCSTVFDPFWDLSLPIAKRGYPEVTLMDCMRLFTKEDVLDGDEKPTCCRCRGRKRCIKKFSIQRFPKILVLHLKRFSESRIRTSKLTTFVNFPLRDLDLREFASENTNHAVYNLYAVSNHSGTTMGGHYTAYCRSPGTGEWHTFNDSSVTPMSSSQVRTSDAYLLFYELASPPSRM
Tumor susceptibility gene 101 protein (Homo sapiens), sequence (Q99816 whole entry, looked up, the tested form may be a part): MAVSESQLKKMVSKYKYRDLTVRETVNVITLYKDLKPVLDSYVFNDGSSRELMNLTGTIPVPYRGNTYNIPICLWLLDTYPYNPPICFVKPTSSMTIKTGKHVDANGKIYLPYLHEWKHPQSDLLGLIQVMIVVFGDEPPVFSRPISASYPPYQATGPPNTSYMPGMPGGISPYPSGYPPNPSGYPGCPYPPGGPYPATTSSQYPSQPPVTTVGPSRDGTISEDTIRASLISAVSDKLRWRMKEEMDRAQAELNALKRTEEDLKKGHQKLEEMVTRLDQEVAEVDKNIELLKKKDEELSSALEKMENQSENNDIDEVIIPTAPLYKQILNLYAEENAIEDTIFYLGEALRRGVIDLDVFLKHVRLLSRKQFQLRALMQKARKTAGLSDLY
ATP-dependent 6-phosphofructokinase (Trypanosoma brucei brucei), sequence (O15648 whole entry, looked up): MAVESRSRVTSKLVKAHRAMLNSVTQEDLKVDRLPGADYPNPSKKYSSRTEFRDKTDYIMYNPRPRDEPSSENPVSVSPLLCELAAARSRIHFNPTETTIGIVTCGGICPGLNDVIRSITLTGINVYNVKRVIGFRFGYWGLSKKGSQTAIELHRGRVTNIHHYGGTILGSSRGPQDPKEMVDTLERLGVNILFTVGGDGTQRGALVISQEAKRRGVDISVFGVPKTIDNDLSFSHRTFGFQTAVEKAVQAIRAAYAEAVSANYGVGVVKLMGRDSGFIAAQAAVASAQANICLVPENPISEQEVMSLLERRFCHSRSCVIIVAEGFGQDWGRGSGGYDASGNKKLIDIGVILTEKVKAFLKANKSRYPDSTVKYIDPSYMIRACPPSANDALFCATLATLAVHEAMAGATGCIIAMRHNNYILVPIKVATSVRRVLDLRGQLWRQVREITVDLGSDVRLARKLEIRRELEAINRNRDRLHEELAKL
Flap endonuclease 1 (Homo sapiens), sequence (P39748 whole entry, looked up): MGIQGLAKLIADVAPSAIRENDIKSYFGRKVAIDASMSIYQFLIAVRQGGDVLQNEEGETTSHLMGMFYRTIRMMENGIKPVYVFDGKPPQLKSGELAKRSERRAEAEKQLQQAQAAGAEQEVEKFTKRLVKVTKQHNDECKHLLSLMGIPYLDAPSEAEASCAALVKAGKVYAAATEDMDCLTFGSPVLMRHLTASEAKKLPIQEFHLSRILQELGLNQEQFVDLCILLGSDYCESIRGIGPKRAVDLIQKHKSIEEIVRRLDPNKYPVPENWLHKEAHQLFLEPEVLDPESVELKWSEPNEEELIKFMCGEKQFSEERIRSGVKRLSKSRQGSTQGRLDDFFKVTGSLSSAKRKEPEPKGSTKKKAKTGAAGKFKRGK
RecQ-like DNA helicase BLM (Homo sapiens), sequence (P54132 whole entry, looked up): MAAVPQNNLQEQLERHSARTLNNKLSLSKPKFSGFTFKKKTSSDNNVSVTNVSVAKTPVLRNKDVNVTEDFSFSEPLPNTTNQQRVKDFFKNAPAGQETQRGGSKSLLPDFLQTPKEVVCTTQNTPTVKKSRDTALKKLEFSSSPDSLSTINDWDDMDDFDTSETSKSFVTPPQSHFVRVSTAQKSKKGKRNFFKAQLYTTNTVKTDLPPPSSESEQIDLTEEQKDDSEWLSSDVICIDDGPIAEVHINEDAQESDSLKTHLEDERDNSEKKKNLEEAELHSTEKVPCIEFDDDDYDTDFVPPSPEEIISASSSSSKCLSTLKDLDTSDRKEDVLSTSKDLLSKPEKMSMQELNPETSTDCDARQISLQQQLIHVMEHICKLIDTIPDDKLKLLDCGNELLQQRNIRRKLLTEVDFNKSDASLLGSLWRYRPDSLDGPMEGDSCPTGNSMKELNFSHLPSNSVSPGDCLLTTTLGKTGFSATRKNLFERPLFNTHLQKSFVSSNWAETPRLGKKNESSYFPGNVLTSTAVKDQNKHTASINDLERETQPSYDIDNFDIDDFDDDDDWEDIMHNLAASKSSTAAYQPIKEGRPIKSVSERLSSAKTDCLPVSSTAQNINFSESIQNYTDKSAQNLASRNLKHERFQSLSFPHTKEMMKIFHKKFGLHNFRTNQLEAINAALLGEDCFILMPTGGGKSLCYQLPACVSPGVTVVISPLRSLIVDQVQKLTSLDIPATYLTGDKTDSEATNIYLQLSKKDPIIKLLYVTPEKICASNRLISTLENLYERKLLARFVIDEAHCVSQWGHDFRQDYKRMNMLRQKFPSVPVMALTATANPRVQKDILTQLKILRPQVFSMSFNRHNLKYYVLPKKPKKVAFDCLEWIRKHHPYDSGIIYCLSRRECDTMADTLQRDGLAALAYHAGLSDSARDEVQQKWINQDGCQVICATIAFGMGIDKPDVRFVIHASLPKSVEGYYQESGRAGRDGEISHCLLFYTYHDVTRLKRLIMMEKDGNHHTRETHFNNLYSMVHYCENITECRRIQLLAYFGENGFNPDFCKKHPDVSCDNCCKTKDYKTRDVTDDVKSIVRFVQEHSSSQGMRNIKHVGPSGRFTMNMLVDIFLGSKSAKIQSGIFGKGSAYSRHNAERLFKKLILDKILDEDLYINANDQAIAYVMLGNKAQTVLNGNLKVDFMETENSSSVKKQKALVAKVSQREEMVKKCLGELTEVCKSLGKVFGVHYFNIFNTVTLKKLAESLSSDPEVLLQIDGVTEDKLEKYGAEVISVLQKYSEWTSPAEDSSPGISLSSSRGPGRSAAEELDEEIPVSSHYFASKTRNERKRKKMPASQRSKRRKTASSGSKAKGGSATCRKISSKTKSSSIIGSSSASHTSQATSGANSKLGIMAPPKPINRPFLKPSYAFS

In the case of `NC(=O)c1cnccn1`, the call in assay [1], in [2], in [4], in assay [5], in assay [6] and in assay [7] was inactive. For the same compound, the compound was called inactive in assay [9], in assay [11], in assay [12], in assay [13], in [14] and in assay [17]. For the same compound, the Potency result in [3], in [8], in assay [10], in assay [15], in assay [16] and in assay [18] was “inactive” each time. Further, in assay [19], the Potency result was “inactive”.
Regarding `CCCC(CCC)C(=O)O`, the compound was classed as inactive in assay [20], in assay [1], in assay [2], in [4], in assay [5] and in assay [6]. Also, the call in assay [7], in assay [9], in [11], in [12], in assay [13] and in assay [14] was inactive. Besides, in assay [17], the outcome was inactive. The Potency entry in [8], in [10], in [15], in assay [16], in assay [18] and in assay [19] was “inactive” each time.
Turning to `Cc1[nH]c(=O)c(C#N)cc1-c1ccc2nccn2c1`, the result in assay [1], in assay [2], in [4], in assay [5], in assay [6] and in assay [7] was inactive. Also, the outcome in assay [9], in assay [11], in [12], in assay [13] and in assay [17] was inactive. Moreover, the Potency result in assay [8], in [10], in [15], in [16], in assay [18] and in assay [19] was “inactive” in each case.
With `CC(C)C[C@H](NC(=O)[C@@H](O)[C@H](N)Cc1ccccc1)C(=O)O`, the outcome in assay [1], in assay [2], in [4], in assay [5], in assay [6] and in assay [7] was inactive. The result in assay [9], in assay [11], in [12] and in [17] was inactive. Further, the Potency result in assay [3], in assay [8], in assay [10], in assay [18] and in assay [19] was “inactive” in each case. Further, the Potency in [15] is 0.37 µM (active); in assay [16], 1.04 µM (active).
As to `CNC[C@H](O)c1cccc(O)c1`, the compound was classed as inactive in assay [1], in assay [2], in assay [4], in assay [5], in [6] and in assay [7]. Further, the outcome in assay [9], in [11], in assay [12], in [13], in assay [14] and in [17] was inactive. In addition, the Potency entry in assay [8], in [10], in assay [15], in assay [16], in assay [18] and in [19] was “inactive” throughout.
